This is a sample that favours compounds with a hit; in the whole collection about 1.9% have one here.
PABP FP inh: blocks human PABP binding to poly(A) RNA; P11940; fluorescence polarization; inhibition, % at 35 µM; actives 1% (n = 290,000);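 note: calls also rest on retests at 20 µM and on dose response follow-up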
Target sequence (P11940 whole entry, looked up): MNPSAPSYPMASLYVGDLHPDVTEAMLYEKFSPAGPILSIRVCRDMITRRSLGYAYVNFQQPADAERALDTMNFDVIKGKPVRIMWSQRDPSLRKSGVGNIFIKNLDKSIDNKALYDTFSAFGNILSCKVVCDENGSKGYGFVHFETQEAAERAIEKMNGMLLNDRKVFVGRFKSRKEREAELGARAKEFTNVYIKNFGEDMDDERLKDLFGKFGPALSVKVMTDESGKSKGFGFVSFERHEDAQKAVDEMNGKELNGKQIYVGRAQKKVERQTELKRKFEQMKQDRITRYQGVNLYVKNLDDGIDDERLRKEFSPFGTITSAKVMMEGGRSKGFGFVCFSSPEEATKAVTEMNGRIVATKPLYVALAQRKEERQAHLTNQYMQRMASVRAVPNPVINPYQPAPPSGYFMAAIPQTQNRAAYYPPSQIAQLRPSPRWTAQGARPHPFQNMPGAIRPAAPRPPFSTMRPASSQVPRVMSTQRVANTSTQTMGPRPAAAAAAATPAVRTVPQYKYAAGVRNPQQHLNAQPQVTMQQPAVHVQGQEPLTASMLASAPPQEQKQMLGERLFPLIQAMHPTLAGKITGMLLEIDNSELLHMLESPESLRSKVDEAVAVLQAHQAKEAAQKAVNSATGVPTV
GRK2 aptamer HTS: blocks RNA aptamer binding to human GRK2 | P25098 | bead flow cytometry, FAM-aptamer displacement from GRK2 | inhibition of aptamer binding, % at 10 µM | actives 0.59% (n = 330,000) | AID 488847;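 active = inhibition of aptamer binding above 40%, roughly 3 SD of noise, on plates passing a quality check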;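 note: median bead fluorescence of bound FAM aptamer so fluorescent compounds give negative values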
PERK inhibitor: blocks human PERK kinase | CHO PERK-DD fusion, SEAP luminescence translation reporter | AID 1416 | inhibition, % at 5.6 µM | actives 0.17% (n = 220,000);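 active = inhibition above the mean inhibition of all tested compounds plus 3 SD, set separately per screening campaign, cut at about 2.9% in these data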;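 note: PERK kinase domain activated by AP20187 dimerizer at 100 nM; 0% = DMSO with dimerizer and 100% = rapamycin at 8.4 µM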
eIF4H FP inh: inhibitors of RNA binding by human eIF4H | Q15056 | eIF4H fluorescence polarization binding assay | inhibition, % at 35 µM | actives 0.94% (n = 290,000);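 note: calls also rest on retests at 20 µM and on dose response follow-up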
PABP1 MLLE inh: blocks PAM2 peptide binding to the PABP1 MLLE domain; inhibition, % at 20 µM; actives 0.36% (n = 360,000); GST-MLLE / FITC-PAM2 fluorescence polarization; P11940; in the data active = inhibition above about 35%, passing the limit was not always enough;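 note: plate controls were DMSO wells with GST-MLLE for no effect and wells lacking GST-MLLE protein for full effect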
* marks the source's active call; other numbers are inactive results; ? = inconclusive; . = not tested or not shown; + = active, no number; ! = repeats disagree. Unless noted, the rule behind the calls is not given here.

SMILES | PABP FP inh | GRK2 aptamer HTS | PERK inhibitor | eIF4H FP inh | PABP1 MLLE inh
CN(c1ccccc1)S(=O)(=O)c1cccc(C(=O)NCCCN2CCCC2=O)c1 | . | 0.0 | . | . | 6.2
N=c1c(C(=O)NCc2ccco2)cc2c(=O)n3ccccc3nc2n1CC1CCCO1 (stereo not drawn) | . | 0.0 | -0.1 | . | 47.2*
COc1cc(/C=C/c2[nH]c(=O)[nH]c(=O)c2[N+](=O)[O-])cc([N+](=O)[O-])c1O | 61.3* | 7.0 | . | 59.3* | 23.7
Cc1cc(/C([O-])=C(/C(=S)Nc2ccccc2)[n+]2ccccc2)c(C)n1-c1ccccc1 | 63.4* | 2.0 | 0.5 | 60.8* | -21.5
CO/N=C\Cc1oc(=O)c(NC(=O)c2ccccc2)cc1C(=O)OC | 107.8* | 0.0 | -0.4 | 80.8* | -1.4
CC1CCN(C(=O)c2ccc3c(c2)NC(=O)/C(=C/c2ccccc2)S3)CC1 | . | 1.0 | . | . | 8.3
CCOc1ccccc1NC(=O)Nc1ccc(OC)nc1 | 48.8* | 0.0 | . | 68.4 | 47.7*
COCC1CCCN(C(=O)c2ccc3oc(Cc4ccc(Cl)cc4)nc3c2)C1 (stereo not drawn) | -8.9 | 0.0 | . | 5.2 | 7.8
CCC1CCCCN1C(=O)CSc1nc2c(cnn2-c2ccc(C)cc2)c(=O)[nH]1 (stereo not drawn) | -0.5 | 1.0 | 3.2* | 3.0 | 7.6
Cc1cc(Cl)ccc1OCC(=O)N(Cc1ccco1)C1CCS(=O)(=O)C1 (stereo not drawn) | 1.3 | 0.0 | -1.8 | -7.9 | 13.1
O=C(Nc1ccccc1)N1CCSc2cc(Cl)ccc21 | -1.8 | 1.0 | 3.1* | 2.2 | 3.8
COc1ccc(C(=O)O)cc1NC(=S)NC(=O)CSc1ccc(Cl)cc1 | -7.5 | 0.0 | . | -13.3 | 40.3*
O=C(Cn1c(=O)n(Cc2ccco2)c(=O)c2c3c(sc21)CCCCC3)Nc1ccccc1 | 56.1* | 2.0 | 0.3 | 78.1* | 5.8
CCc1n(CC(O)COC2CCCCC2)c2ccccc2[n+]1C (stereo not drawn) | 52.7* | 0.0 | 0.4 | 1.4 | -93.8
CC(C)[C@H](NC(=O)N1CC(=O)Nc2ccccc21)C(=O)N1CCC[C@H]1C(=O)O | 5.1 | 2.0 | . | -0.5 | -19.0
CCOC(=O)c1cccc(NC(=O)CC2Oc3ccccc3NC2=O)c1 (stereo not drawn) | 0.2 | 0.0 | . | -9.3 | 6.1
CCCCCCC(=O)N(O)C1CC(=O)N(c2ccc(Cl)cc2)C1=O (stereo not drawn) | 4.1 | 3.0 | 1.3 | -11.6 | 22.6
c1cnc(N2CCN(Cc3ccc4c(c3)OCO4)CC2)nc1 | 62.0*! | 0.0 | 0.8 | 50.9*! | 1.9
CC(=O)c1ccc(S(=O)(=O)Nc2cccc(-n3cnnn3)c2)cc1 | 41.3* | 34.0 | . | 98.0* | 0.2
O=C(CSc1ccccc1C(=O)O)NC1CCCCCC1 | -6.0 | 3.0 | 1.2 | 3.1 | 79.3*
Cc1ccc(Sc2ncccc2COC(=O)NC(C)C)cc1 | 52.7* | 5.0 | 0.8 | + | -13.7
O=C(O)CCn1c2ccccc2c2nc3ccccc3nc21 | 20.0 | 1.0 | . | 2.4 | 14.2
O=C(NCc1ccccc1)Nc1cccn(Cc2ccc(F)cc2)c1=O | -4.9 | 0.0 | -0.6 | 5.7 | 5.1
COc1ccc(/C=C/C(=O)NC2CCN(Cc3ccccc3)CC2)cc1OC | -7.6 | 0.0 | . | 5.7 | -4.6
OC1(c2ccc(Br)cc2)CN(c2ccccc2)C2=[N+]1CCS2 (stereo not drawn) | 6.9 | 6.0 | 0.7 | -5.8 | 36.5*
SMILES | PABP FP inh | GRK2 aptamer HTS | PERK inhibitor | eIF4H FP inh | PABP1 MLLE inh
CCCOc1ccc(F)cc1-c1cc(C(=O)Nc2ccccc2)[nH]n1 | . | . | . | . | 9.1
CC(=O)c1c(C)cc(C)c(CSc2nc(C)cc(=O)[nH]2)c1C | -8.1 | 0.0 | 0.8 | -13.2 | 43.9*
Cc1cc2cc(CNC(=O)c3cc4ccccc4o3)ccc2n1C | 37.2 | 87.0* | -0.9 | 20.9 | .
CN(C)CCCNc1cc(O)c2ncccc2c1 | . | 0.0 | . | . | 41.2*
S=C1NCCNC(=S)NCCOCCOCCN1 | 81.1 | 0.0 | 2.2 | + | -47.4
CN1Cc2c(N)cccc2C(c2ccccc2)C1 (stereo not drawn) | 1.0 | 0.0 | -0.1 | ? | 79.6*!
O=C(Cc1csc(-c2ccccc2)n1)NCC(=O)Nc1ccc(F)c(F)c1F | . | 0.0 | . | . | -12.5
CCCn1c(C)cc(-c2csc(N)n2)c1C | 122.4 | 9.0 | 0.3 | 122.4* | 21.7
CCOC(=O)C1=C[C@@H](C(C)(C)C)N(S(=O)(=O)c2ccc(C)cc2)[C@H]1c1ccc(Cl)c(Cl)c1 | . | . | . | . | 10.6
CC1CCN(CC(O)COC2CC(C)CC(C)(C)C2)CC1 (stereo not drawn) | . | 0.0 | . | . | 1.4
CCCCCCC(=O)N(O)C1CC(=O)N(c2ccc(C)cc2)C1=O (stereo not drawn) | -12.6 | 2.0 | 0.3 | -9.3 | 44.4*
Cc1ccc(-c2cc(-c3ccccc3Cl)c(C#N)c(N)n2)o1 | 63.7* | 0.0 | 0.7 | 66.4* | -15.6
Cc1ccc(Cl)cc1N1CCN(C(=O)c2ccc3c(c2)CCN3S(C)(=O)=O)CC1 | 6.6 | 3.0 | . | -10.0 | -11.9
CCOC(=O)c1cnc2ccc(Cl)cc2c1NCCN(C)C | -11.9 | 0.0 | -1.0 | ? | 41.7*
Nc1cc(Nc2ccccc2)c2nonc2c1[N+](=O)[O-] | 1.7 | 0.0 | . | -6.4 | 55.9*
O=C1CC(c2ccccc2)Cc2nc3nc(C(F)(F)F)nn3cc21 (stereo not drawn) | 102.0* | 0.0 | -0.3 | 92.3* | 14.5
O=C(O)CCc1ccc(-c2ccc(F)cc2)n1CC(=O)O | 18.8 | 6.0 | -0.7 | 7.8 | 27.4
CCOCCCNC(=O)c1c[nH]c2ccc(OCC)cc2c1=O | -2.2 | 5.0 | 0.5 | -1.9 | 4.2
NC(=O)c1cc2c3ccccc3ccn2c1-c1ccccc1 | ? | 2.0 | 1.0 | ? | 45.9*
CC(=O)C1=C(O)C(=O)N(c2cccc(C(=O)O)c2)C1c1ccc(F)cc1 (stereo not drawn) | 54.0* | 0.0 | 2.3 | ? | -11.6
COc1ccccc1N1CCN(/N=C\c2ccccc2)CC1 | 1.7 | 0.0 | . | -4.7 | 12.7
Cc1cccc(NC(=O)CCc2nnc3ccc(NCc4ccco4)nn23)n1 | 32.2 | 6.0 | . | 80.2* | 3.7
CC(=O)Nc1ccc(NC(=O)Nc2cc(C)cc(C)c2)cc1 | 8.8 | 0.0 | 3.6* | 0.9 | 6.9
COc1cccc(CNC(=O)Cn2ccc3cc(S(=O)(=O)N4CCCCCC4)ccc32)c1 | -7.3 | 6.0 | . | -2.3 | 3.8
O=C(NCC(c1cccs1)N1CCOCC1)c1cc2ccccc2oc1=O (stereo not drawn) | . | 0.0 | . | . | 7.4
SMILES | PABP FP inh | GRK2 aptamer HTS | PERK inhibitor | eIF4H FP inh | PABP1 MLLE inh
COc1ccc(OC)c(N/C(C)=C/C(=O)c2ccncc2)c1 | 29.3* | 0.0 | . | ? | -4.0
CCN(CC(=O)N1CCCC1)S(=O)(=O)c1ccccc1 | 61.5* | 0.0 | . | 71.8* | 2.3
CCOC(=O)N1CCC(N(CCN(C)C)C(=S)Nc2ccccc2OCC)CC1 | 54.1* | 1.0 | 0.3 | + | 21.9
CCOC(=O)c1ccc(NC(=S)Nc2ccccc2N)cc1 | . | 2.0 | . | . | .
Nc1ccc(/C=C/C(=O)c2ccco2)cc1 | 5.4* | 0.0 | 0.3 | 53.8* | -123.5
Nc1nc(Sc2ccc(C(F)(F)F)cc2[N+](=O)[O-])n[nH]1 | -4.8 | 0.0 | 0.0 | 4.0 | -6.7
